From PubChem BioAssay (NCI) come the findings set out here.

Compounds without any hit were thinned out: in the full panel of roughly 79,000, 15% have a hit. A number with no mark means an inactive call. Active and inactive are the calls of the source. No stated cut-off is given here; in the data, active means growth inhibition above about 70%; inactive means the rest.

A short description of the experiment: NCI Yeast Anticancer Drug Screen. Data for the mgt1 strain (AID 153). The settings on record: S. cerevisiae mgt1 mutant growth inhibition; at 100.0 µM; active compounds read high. Summed up: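 Vehicle-normalized growth inhibition is determined in mgt1 yeast, a strain selected for a defined alteration in DNA repair or cell cycle control.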
`C/C(=N\NC(=S)SCc1ccccc1)c1ccccn1`: the growth inhibition was 92% (active).
On to `CC[C@@]1(O)C(=O)OCc2c1cc1n(c2=O)Cc2cc3c(N)cccc3nc2-1`, for which the growth inhibition was 5%.
To `CN(C)c1ccc(Sc2ccc3nc(N)nc(N)c3c2)cc1` belongs 7%; to `CC(=O)OCCOCNC(=S)N/N=C(\C)c1cnccn1`, 82% (active); to `COc1ccc(C2c3cc4c(cc3OC(C)(O)C2C)OCO4)c(OC)c1` (configuration not stated), 89% (active).
To `COc1cc(C2SCC(=O)N2c2ccc(-c3ccc(-n4c(-c5ccccc5)nc5ccccc5c4=O)cc3)cc2)cc(OC)c1OC` (configuration not stated) belongs -7%.
To `COc1ccc(Br)c(C(=O)Sc2nnnn2-c2cccc(Cl)c2)c1` belongs 95% (active); to `O=C(NNc1ccnc2cc(Cl)ccc12)/C(=C\c1ccccc1Cl)NC(=O)c1ccccc1`, 62%; to `CSC(=S)Nc1cccc(C)n1`, 59%.
Regarding `O=C(/C=C\c1ccc(Cl)cc1Cl)c1cccs1`, the growth inhibition is 5%.
To `COc1ccc(-c2cn(-c3ccc(I)cc3)c3ncnc(N)c23)cc1` belongs 17%.
To `CN(C)c1ccc(C(C#N)=C(C#N)C#N)cc1` belongs 10%; to `COc1cc(/C=C2\CCc3ccccc3C2=O)cc(OC)c1OC`, 73% (active).
To `CC(C)/C(Cl)=N\OC(=O)Nc1cccc(Cl)c1` belongs 0%; to `CC1(C)[C@@H]2CC[C@]1(C)[C@H](OC(=O)CSC#N)C2`, 98% (active).
`NNC(=O)CCc1ccc2ccc3ccccc3c2c1`: the growth inhibition is 23%.
For `COc1ccc(/C(C)=N/OC(=O)c2c(-c3ccccc3Cl)noc2C)cc1CN1CCOCC1`, the growth inhibition is 87% (active).
